Hit rate of the full screen: of about 220,000 compounds, about 2,400 (1.1%) were called active. Another 7% or so got no clear call; they are omitted. This is one part of a sample in which actives are shown more often than they occur. The rule behind the calls is not given here.
Biological target: Huntingtin (Homo sapiens) (UniProt P42858)
Test: qHTS Multiplex Assay to Identify Dual Action Probes in a Cell Model of Huntington: Aggregate Formation (GFP). [Related pubchem assays: 1482, 1471 ]
Format: functional

Huntingtin (Homo sapiens), sequence (P42858 whole entry): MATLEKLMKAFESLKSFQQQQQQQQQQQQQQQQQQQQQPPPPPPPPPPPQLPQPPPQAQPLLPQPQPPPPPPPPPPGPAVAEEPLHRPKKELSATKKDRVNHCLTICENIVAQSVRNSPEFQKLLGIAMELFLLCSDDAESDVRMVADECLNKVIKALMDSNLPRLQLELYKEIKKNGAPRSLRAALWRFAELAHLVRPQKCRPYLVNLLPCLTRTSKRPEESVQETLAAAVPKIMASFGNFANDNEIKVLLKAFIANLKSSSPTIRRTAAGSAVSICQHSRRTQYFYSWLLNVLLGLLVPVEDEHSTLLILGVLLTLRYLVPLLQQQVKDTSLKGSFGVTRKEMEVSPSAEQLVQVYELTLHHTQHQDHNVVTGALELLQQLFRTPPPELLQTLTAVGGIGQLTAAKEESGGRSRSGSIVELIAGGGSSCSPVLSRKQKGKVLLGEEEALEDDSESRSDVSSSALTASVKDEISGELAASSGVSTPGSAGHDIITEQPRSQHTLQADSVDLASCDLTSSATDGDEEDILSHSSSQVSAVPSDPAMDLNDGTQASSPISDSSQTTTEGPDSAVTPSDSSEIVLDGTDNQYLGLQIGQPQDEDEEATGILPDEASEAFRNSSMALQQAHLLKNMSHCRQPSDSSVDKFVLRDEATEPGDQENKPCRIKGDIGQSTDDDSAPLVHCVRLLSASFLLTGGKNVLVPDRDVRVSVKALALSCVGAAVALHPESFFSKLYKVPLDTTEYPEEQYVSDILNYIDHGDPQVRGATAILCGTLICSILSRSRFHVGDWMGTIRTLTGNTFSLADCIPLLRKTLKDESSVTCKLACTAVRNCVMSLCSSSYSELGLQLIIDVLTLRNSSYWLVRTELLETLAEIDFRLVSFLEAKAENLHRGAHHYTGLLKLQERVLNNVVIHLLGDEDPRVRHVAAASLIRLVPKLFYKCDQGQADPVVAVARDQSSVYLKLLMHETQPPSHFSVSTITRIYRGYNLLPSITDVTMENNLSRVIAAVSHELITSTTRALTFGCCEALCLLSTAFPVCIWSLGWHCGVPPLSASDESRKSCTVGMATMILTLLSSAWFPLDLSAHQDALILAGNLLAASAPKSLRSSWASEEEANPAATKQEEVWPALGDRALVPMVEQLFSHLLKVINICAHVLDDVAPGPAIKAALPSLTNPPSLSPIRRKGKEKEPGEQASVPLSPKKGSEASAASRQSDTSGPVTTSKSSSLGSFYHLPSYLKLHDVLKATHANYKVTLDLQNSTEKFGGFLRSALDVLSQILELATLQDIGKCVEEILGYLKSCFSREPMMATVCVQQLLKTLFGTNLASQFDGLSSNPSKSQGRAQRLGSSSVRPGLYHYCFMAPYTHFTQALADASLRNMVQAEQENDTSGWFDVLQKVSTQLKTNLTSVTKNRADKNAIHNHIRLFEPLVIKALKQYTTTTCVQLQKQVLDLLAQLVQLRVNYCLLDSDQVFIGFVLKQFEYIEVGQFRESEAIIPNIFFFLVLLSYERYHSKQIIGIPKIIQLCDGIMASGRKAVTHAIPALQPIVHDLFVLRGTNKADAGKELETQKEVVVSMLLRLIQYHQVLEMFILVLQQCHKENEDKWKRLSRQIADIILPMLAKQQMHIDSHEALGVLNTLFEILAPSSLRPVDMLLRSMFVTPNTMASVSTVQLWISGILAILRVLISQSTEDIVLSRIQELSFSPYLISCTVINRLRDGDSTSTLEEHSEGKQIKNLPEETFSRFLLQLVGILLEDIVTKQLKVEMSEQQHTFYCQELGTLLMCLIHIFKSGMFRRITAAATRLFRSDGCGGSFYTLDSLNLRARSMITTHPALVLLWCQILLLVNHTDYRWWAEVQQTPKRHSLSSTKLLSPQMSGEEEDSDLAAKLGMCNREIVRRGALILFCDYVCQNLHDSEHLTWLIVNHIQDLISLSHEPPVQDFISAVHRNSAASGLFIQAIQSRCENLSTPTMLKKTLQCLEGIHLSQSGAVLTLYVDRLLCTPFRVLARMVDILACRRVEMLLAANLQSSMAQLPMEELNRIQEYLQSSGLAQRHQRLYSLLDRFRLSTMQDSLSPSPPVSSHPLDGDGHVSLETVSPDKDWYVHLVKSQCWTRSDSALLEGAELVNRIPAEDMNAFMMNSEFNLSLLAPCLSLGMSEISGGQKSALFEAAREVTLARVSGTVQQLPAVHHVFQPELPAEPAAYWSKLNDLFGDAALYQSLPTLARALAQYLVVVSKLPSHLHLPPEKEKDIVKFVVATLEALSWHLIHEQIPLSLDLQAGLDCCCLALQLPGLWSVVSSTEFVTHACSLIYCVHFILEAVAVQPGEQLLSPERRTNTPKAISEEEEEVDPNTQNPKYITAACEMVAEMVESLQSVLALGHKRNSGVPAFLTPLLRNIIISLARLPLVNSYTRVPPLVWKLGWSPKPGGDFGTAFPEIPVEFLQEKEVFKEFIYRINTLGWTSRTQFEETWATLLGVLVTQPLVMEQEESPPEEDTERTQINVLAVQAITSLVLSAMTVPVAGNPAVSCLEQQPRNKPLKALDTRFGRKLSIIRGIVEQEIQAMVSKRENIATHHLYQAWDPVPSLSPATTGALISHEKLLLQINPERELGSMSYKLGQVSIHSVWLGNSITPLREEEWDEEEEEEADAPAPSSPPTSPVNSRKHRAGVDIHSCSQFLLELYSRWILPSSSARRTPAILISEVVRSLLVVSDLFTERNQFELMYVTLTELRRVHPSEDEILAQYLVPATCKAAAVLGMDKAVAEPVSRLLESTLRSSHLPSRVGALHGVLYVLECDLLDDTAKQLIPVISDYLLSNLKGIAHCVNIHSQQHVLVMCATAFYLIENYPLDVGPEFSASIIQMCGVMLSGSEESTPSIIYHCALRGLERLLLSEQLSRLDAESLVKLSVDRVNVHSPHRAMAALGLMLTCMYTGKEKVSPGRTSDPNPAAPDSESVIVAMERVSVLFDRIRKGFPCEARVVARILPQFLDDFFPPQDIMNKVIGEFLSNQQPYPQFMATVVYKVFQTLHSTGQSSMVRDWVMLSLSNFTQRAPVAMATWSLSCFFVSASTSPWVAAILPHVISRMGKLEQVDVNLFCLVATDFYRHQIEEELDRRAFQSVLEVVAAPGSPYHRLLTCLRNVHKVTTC

Potency, active:
CCOC(=O)c1c(NC(=O)C2=C(C)N=C(S)NC2c2ccc(F)cc2)sc(C)c1C (stereo not drawn) 112 µM
O=C(c1nc2nc(-c3ccccc3)cc(C(F)(F)F)n2n1)N1CCOCC1 112 µM
CCOC(=O)Cn1c(-c2ccccn2)nc2ccccc21 224 µM
Cc1nnc2sc(SCc3ccc(Cl)cc3)nn2c1=O 891 µM
CCOC(=O)c1ccc(N2CN(CCc3ccccc3)CN=C2S)cc1 112 µM
O=C1C2C3C=CC(C3)C2C(=O)N1CCCO (stereo not drawn) 89.1 µM
CN(C)CCN(C(=O)c1ccc(S(=O)(=O)N(C)C)cc1)c1nc2cc3c(cc2s1)OCCO3 141 µM
CCOc1ccc(S(=O)(=O)n2ccc(C)n2)c2ccccc12 56.2 µM

Source: ChEMBL document CHEMBL1201862, “PubChem BioAssay data set” (2004)
